Assay results from PubChem BioAssay.
Activity calls are given as the source filed them.

Key:
[1] = small molecules captured by biotinylated probe aFSTL3 – biochemical, small-molecule microarray, fluorescence 635/667, stem cell growth factor project, primary screen (AID 1064); conditions: higher = more signal;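 further: measures binding of the biotinylated anti-FSTL3 antibody to printed compounds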
[2] = binders from COS7 lysate, DM2A8 probe, primary screen, torsin A project, cell lysate, small-molecule microarray, fluorescence 635/667 (AID 1065); conditions: higher = more signal, COS7 lysate expressing mutant human TOR1A
[3] = small molecules captured by biotinylated probe aFGF2 – biochemical, small-molecule microarray, fluorescence 635/667, stem cell growth factor project, primary screen (AID 1067); conditions: higher = more signal;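 further: measures binding of biotinylated aFGF2 protein to printed compounds on slides; z-score merges feature fluorescence and signal-to-noise across triplicate slides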
[4] = small molecules captured by biotinylated probe aFGF10 – biochemical, small-molecule microarray, fluorescence 635/667, stem cell growth factor project, primary screen (AID 1071); conditions: higher = more signal;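 further: score merges 667 nm spot intensity and signal to noise from triplicate slides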
[5] = molecular target: Neurogenic locus notch homolog protein 2 (Homo sapiens) (UniProt Q04721); assay: small molecules binding Notch2 protein – biochemical, small-molecule microarray, 635 nm fluorescence, stem cell growth factors, primary screen (AID 1073); conditions: higher = more signal
Sequence of Neurogenic locus notch homolog protein 2 (Homo sapiens) (Q04721 whole entry, looked up, canonical isoform): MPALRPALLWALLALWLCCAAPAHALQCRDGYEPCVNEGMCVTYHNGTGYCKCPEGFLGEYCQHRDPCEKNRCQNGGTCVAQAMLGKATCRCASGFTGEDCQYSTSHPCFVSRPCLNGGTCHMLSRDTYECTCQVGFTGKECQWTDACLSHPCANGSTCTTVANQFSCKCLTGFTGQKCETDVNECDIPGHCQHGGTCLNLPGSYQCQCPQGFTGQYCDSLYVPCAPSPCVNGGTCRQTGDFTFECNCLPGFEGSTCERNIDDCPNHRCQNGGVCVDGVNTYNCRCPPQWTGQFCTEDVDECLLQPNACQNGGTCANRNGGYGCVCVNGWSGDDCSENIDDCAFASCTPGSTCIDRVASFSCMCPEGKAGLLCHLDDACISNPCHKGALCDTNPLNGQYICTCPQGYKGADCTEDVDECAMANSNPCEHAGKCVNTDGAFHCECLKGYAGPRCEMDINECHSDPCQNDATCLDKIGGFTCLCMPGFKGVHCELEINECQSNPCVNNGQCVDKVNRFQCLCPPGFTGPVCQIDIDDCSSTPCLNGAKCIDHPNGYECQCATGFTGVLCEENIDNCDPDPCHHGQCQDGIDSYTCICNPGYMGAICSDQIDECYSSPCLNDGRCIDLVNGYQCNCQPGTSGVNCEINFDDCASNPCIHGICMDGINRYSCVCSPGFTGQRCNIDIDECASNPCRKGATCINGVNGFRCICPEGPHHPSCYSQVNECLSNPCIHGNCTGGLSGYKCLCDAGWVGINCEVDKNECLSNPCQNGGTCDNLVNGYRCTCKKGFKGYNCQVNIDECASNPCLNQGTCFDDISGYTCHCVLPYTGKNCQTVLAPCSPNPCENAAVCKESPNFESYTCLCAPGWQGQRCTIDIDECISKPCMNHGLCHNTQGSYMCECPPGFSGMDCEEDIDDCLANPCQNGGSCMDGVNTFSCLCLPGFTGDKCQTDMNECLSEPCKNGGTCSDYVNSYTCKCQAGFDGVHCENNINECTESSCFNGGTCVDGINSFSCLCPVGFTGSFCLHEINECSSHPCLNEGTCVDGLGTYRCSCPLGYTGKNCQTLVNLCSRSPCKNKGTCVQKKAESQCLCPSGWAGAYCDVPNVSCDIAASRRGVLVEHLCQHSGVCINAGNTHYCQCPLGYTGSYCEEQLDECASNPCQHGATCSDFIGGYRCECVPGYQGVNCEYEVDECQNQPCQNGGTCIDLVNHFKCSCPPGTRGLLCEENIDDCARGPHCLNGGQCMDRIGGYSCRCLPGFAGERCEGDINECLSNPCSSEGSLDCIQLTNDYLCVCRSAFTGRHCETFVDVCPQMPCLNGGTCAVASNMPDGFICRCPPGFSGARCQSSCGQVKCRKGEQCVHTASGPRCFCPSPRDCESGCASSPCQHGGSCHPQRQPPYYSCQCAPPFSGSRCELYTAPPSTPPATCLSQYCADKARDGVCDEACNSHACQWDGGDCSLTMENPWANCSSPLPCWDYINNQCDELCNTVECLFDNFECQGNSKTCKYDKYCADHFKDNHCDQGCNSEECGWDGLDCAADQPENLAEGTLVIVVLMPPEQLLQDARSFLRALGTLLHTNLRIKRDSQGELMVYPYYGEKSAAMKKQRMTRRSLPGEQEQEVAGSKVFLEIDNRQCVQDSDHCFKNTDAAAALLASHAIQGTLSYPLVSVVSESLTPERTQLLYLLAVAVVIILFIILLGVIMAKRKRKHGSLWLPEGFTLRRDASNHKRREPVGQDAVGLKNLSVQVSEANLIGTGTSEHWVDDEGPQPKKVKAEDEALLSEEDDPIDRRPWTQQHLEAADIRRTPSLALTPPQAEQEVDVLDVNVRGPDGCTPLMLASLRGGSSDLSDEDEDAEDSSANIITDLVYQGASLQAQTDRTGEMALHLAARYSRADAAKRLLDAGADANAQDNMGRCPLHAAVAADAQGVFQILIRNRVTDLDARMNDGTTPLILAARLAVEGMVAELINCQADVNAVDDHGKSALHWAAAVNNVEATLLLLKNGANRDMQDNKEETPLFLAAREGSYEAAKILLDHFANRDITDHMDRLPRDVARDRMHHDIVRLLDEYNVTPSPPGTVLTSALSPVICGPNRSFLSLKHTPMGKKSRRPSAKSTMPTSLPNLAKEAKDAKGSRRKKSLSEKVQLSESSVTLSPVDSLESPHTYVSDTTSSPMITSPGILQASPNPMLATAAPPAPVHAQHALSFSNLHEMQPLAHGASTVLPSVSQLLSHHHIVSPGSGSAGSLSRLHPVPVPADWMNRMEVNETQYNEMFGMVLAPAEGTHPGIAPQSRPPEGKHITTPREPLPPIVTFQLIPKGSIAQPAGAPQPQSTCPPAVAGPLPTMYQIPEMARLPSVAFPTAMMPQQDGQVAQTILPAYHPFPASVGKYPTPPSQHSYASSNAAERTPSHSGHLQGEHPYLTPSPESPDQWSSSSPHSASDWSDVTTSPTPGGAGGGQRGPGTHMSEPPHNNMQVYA

[6] = molecular target: Pro-neuregulin-1, membrane-bound isoform (Homo sapiens) (UniProt Q02297); assay: small molecules binding neuregulin-1 protein – biochemical, small-molecule microarray, fluorescence 635/667, psychiatric disease protein project, primary screen (AID 1075); conditions: NRG1 binding, 635 nm fluorescence, higher = more signal;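 further: score combines 667 nm spot fluorescence with signal to noise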
Sequence of Pro-neuregulin-1, membrane-bound isoform (Homo sapiens) (Q02297 whole entry, looked up, the tested form may be a part, canonical isoform): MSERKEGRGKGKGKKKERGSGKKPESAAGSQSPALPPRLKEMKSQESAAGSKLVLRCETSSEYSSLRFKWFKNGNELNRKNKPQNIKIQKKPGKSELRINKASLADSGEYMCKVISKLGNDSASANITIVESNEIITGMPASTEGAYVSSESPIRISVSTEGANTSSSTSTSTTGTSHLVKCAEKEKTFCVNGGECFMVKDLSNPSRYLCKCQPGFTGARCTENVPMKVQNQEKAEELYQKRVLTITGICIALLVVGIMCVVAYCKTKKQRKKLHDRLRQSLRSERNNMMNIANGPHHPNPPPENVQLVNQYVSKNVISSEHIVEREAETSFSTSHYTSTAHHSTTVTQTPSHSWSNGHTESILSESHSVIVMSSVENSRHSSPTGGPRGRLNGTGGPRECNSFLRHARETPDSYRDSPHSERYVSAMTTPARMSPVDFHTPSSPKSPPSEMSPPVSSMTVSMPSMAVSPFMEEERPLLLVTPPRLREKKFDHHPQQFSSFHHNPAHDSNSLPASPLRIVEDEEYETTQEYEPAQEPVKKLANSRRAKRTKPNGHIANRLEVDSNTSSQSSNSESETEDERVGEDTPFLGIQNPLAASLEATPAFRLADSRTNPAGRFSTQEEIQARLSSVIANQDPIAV

[7] = tested on: Neuregulin-1 EGF-like domain; assay: small molecules binding NRG1 EGF domain – biochemical, small-molecule microarray, 635 nm fluorescence, primary screen (AID 1081); conditions: higher = more signal;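 further: binding of the protein to compounds printed on small-molecule microarray slides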
[8] = FRG1 expression reporter modulators in myotubes – cell-based, C2C12 myotubes, firefly/Renilla luciferase, luminescence, FRG1 inhibition for FSHD, primary screen (AID 1084); conditions: FRG1 promoter luciferase, higher = more signal, called active from +8 up or from −8 down
[9] = small molecules captured by biotinylated probe aFST – biochemical, small-molecule microarray, fluorescence 635/667, stem cell growth factor project, primary screen (AID 1086); conditions: higher = more signal;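 further: score merges 667 nm fluorescence with signal-to-noise of each printed compound spot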
[10] = binders of probe aHhip on microarray, primary screen, stem cell growth factor project, biochemical, small-molecule microarray, fluorescence 635/667 (AID 1087); conditions: higher = more signal;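 further: score merges spot fluorescence at 667nm with spot signal to noise ratio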
[11] = tested on: PRMT1 (protein arginine N-methyltransferase 1); assay: small molecules binding arginine methyltransferase PRMT1 – biochemical, small-molecule microarray, 635 nm fluorescence, primary screen (AID 1088); conditions: higher = more signal;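 further: binding of Prmt1 protein to compounds spotted on small-molecule microarray slides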
[12] = growth effects on S. cerevisiae YJM789 – YJM789 clinical isolate, OD600, 24 h, basal, primary screen (AID 1089); conditions: higher = more signal, called active from +8 up or from −8 down;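 further: growth of clinical yeast isolate S. cerevisiae YJM 789 seeded 1000 cells per well; test concentration not given here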
[13] = S. pombe growth modifiers, basal conditions – strain 972, OD600, 24 h, no modulator, primary screen (AID 1090);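 further: basal condition with compound alone and no growth modifier present; test concentration not given here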; conditions: S. pombe 972 growth, higher = more signal, called active from +8 up or from −8 down
[14] = budding yeast growth modifiers under rapamycin – strain BY4716, OD600, 96 h, primary screen (AID 1091); further: test concentration not given here; conditions: S. cerevisiae BY4716 + rapamycin, higher = more signal, called active from +8 up or from −8 down
[15] = molecular target: Torsin-1A-interacting protein 2 (Homo sapiens) (UniProt Q8NFQ8); assay: small molecules binding lysate-expressed LULL1 – cell lysate, human LULL1 lysate, 635/667 nm fluorescence, primary screen (AID 1092); conditions: small-molecule microarray, hLULL1 lysate binding, 635 nm fluorescence; higher = more signal;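 further: probe is lysate of COS7 cells overexpressing human LULL1; score merges per-feature 667 nm fluorescence with signal-to-noise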
Sequence of Torsin-1A-interacting protein 2 (Homo sapiens) (Q8NFQ8 whole entry, looked up): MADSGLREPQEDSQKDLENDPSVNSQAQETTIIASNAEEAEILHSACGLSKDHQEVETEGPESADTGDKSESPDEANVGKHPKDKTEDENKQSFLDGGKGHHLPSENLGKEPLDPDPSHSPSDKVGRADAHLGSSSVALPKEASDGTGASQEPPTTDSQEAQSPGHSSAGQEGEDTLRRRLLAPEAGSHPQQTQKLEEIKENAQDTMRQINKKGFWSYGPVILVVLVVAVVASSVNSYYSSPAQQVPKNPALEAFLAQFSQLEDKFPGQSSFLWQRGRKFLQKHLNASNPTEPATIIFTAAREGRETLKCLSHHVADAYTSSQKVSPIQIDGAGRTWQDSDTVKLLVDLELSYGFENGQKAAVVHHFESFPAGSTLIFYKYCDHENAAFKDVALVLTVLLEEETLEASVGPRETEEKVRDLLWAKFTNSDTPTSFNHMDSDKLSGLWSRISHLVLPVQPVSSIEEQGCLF

[16] = optical density change of DRC41 E. coli – strain DRC41, OD650, 24 h, E. coli filamentation project, primary screen (AID 1093);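 further: MC1000 strain lacking acrAB efflux and sulA so SOS filamentation is blocked; test concentration not given here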; conditions: E. coli DRC41 growth, higher = more signal, called active from +8 up or from −8 down
[17] = probe aLefty2 binding to arrayed compounds – biochemical, biotinylated probe, 635/667 nm fluorescence, primary screen (AID 1094); conditions: small-molecule microarray, higher = more signal;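 further: score merges spot fluorescence near 667 nm with spot signal-to-noise ratio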
[18] = tested on: Noggin (protein binding on small-molecule microarray); assay: small molecules binding Noggin protein – biochemical, 635/667 nm fluorescence, primary screen (AID 1095); conditions: 635 nm fluorescence, higher = more signal;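 further: score merges 667 nm feature fluorescence with signal to noise over triplicate slides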
[19] = molecular target: Neurogenic locus notch homolog protein 3 (Homo sapiens) (UniProt Q9UM47); assay: small molecules binding NOTCH3 protein – biochemical, 635/667 nm fluorescence, primary screen (AID 1096); conditions: small-molecule microarray, 635 nm fluorescence, higher = more signal
[20] = probe aEGFR binding to arrayed compounds – biochemical, biotinylated probe, 635/667 nm fluorescence, primary screen (AID 1097); conditions: small-molecule microarray, higher = more signal;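 further: probe is a biotinylated anti-EGFR antibody binding compounds printed on slides; score combines fluorescence near 667 nm and signal to noise of each spot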

| SMILES | composite z-score [1] | composite z-score [2] | composite z-score [3] | composite z-score [4] | composite z-score [5] | composite z-score [6] | composite z-score [7] | z-score [8] | composite z-score [9] | composite z-score [10] | composite z-score [11] | z-score [12] | z-score [13] | z-score [14] | composite z-score [15] | z-score [16] | composite z-score [17] | composite z-score [18] | composite z-score [19] | composite z-score [20] |
| --- | --- | --- | --- | --- | --- | --- | --- | --- | --- | --- | --- | --- | --- | --- | --- | --- | --- | --- | --- | --- |
| C#CCNC(=O)[C@H](Cc1ccccc1)NC(=O)[C@@H](N=[N+]=[N-])C(C)C | -0.57 | -0.003 | -0.0894 | 0.334 | 1.04 | 0.452 | 1.08 | 0.171 (inactive) | 0.16 | -0.409 | 0.911 | -0.611 (inactive) | 0.139 (inactive) | -0.229 (inactive) | 1.57 | 0.35 (inactive) | -0.116 | 0.434 | 0.5 | -0.071 |
| CCOC(=O)C1=CC[C@@H](c2ccc([N+](=O)[O-])cc2)N(S(=O)(=O)c2ccc(C)cc2)[C@H]1c1ccccc1 | -0.298 | 0.491 | 0.052 | 0.628 | 1.55 | 0.525 | 1.4 | -2.02 (inactive) | 0.858 | 0.0695 | 1.54 | 0.792 (inactive) | 1.45 (inactive) | 3.16 (inactive) | 2.98 | 0.413 (inactive) | 0.0511 | 1.02 | 1.14 | 0.202 |
| C=C(C(=O)CC[C@H](OC(=O)c1cccnc1)c1cccc(OCCO)c1)C(C)C | 0.483 | 0.401 | -0.157 | -0.195 | -1.26 | -0.593 | 0.484 | 0.243 (inactive) | -0.809 | 0.238 | 1.03 | 0.865 (inactive) | 0.167 (inactive) | 1.1 (inactive) | 0.391 | 0.483 (inactive) | -0.017 | -0.367 | -0.424 | -0.0238 |
| O=C1NC(=O)C2C1C=CC(C(O)c1cc(C(F)(F)F)cc(C(F)(F)F)c1)N2Nc1ccc(Cl)cc1Cl (stereo not given) | 0.812 | 0.623 | 0.277 | 0.404 | 0.351 | 1.45 | 0.766 | -0.166 (inactive) | 0.881 | -0.0346 | 0.33 | -1.44 (inactive) | -17 (active) | -0.256 (inactive) | 2.24 | -2.34 (inactive) | 0.0094 | -0.93 | 0.398 | 0.228 |
| Cc1ccc(S[C@]2(C(=O)NCCN3CCOCC3)CC(=O)N(Cc3ccccc3C(F)(F)F)[C@@H]2c2ccc(CO)cc2I)cc1 | 0.273 | -0.245 | -0.0876 | -0.36 | -0.103 | 2.09 | 1.23 | -0.883 (inactive) | -0.295 | -0.236 | 0.783 | -1.57 (inactive) | -4.24 (inactive) | 0.176 (inactive) | 1.2 | -0.28 (inactive) | -0.145 | -0.586 | -0.689 | -0.233 |
| Cc1ccc(S[C@]2(C(=O)NCC(C)C)CC(=O)N(Cc3ccccc3Cl)[C@@H]2c2ccc(CO)cc2I)cc1 | 0.699 | 1.65 | -0.0818 | 0.452 | -1.11 | 1.54 | 1.36 | -1.45 (inactive) | -0.414 | -0.0645 | 0.939 | -1.38 (inactive) | -1.87 (inactive) | 0.0522 (inactive) | 1.8 | -0.712 (inactive) | 0.225 | -1.08 | -0.309 | -0.304 |
| C=C(COC)/C(=C/C[C@@H](OC(=O)c1ccncc1)c1ccc(CO)o1)c1cnc2ccccc2c1 | -0.376 | 1.03 | 0.0235 | 1.2 | 1.73 | 1.5 | 1.34 | 0.487 (inactive) | 0.668 | 0.115 | 1.55 | -0.854 (inactive) | 0.536 (inactive) | 0.14 (inactive) | 1.59 | 0.647 (inactive) | -0.112 | 1.88 | 1.02 | -0.0059 |
| NC(N)=NCc1cn(CCc2c[nH]c3ccccc23)nn1 | -0.711 | 0.348 | -0.121 | 0.536 | 0.348 | 0.499 | 0.992 | 0.512 (inactive) | 0.225 | 0.132 | 0.974 | -0.289 (inactive) | -0.002 (inactive) | -1.38 (inactive) | 1.01 | -0.979 (inactive) | -0.166 | 1.36 | 0.646 | 0.128 |
| CC(C)CNC(=O)[C@@H]1c2ccccc2C(=O)N(Cc2cc(F)cc(C(F)(F)F)c2)[C@H]1c1ccc(CO)cc1 | 0.366 | -0.23 | 0.0079 | 0.207 | 0.561 | 0.38 | 1.23 | -1.78 (inactive) | 0.0604 | -0.0237 | 1.4 | -0.212 (inactive) | -0.758 (inactive) | -0.483 (inactive) | 1.73 | 2.93 (inactive) | 0.188 | 0.179 | 0.379 | -0.0214 |
| CN(C)CCCNC(=O)[C@@H]1c2ccccc2C(=O)N(CC23CC4CC(CC(C4)C2)C3)[C@H]1c1ccc(CO)cc1 | -0.782 | 1.13 | 0.0878 | 0.837 | 1.28 | 1.15 | 1.39 | -1.92 (inactive) | 0.445 | -0.128 | 1.53 | -0.0129 (inactive) | -7.98 (inactive) | -2.06 (inactive) | 3.24 | 0.583 (inactive) | -0.227 | 0.954 | 1.05 | -0.0801 |
